Test results reported in PubChem BioAssay (NCATS).
Results filed as inconclusive are left out. The source made the active and inactive calls. Unless noted, calls come from the whole dose curve; as a rule, active = well fitted curve in the direction sought with a large enough effect; inconclusive = small, poorly fitted or top-dose-only effect, or another doubt; inactive = no such curve, though single readings can be large; an effect the other way counts as inactive or inconclusive.

How the values were obtained:
[1] = target: Calcium and integrin-binding protein 1 (Homo sapiens) (UniProt Q99828); assay: Primary qHTS for Identification of Calcium Integrin Binding Protein 1 (CIB1) Competitor (AID 1508620);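 note: GST tagged CIB1 binding a fluorescein labelled alphaIIb integrin peptide tracer; top concentration of the series differs between compounds; % is set by controls: 0 for no effect and ±100 for the full control effect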
Chain of Calcium and integrin-binding protein 1 (Homo sapiens) (Q99828 whole entry, looked up): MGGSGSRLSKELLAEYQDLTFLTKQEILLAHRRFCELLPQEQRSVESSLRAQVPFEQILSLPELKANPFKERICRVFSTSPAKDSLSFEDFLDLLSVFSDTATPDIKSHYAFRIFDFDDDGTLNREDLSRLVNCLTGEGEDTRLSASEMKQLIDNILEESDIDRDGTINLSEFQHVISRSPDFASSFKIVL
How it was run: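 Fluorescence polarization competition: CIB1-GST (1 uM final) preincubated with compound 15 min at room temperature, then FITC-labeled alphaIIb peptide (100 nM final) added for another 15 min. Polarization read at Ex 480/Em 540.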

[2] = Primary qHTS for inhibitors of nuclear receptor binding SET domain protein 2 (NSD2) in an isogenic RCH-ACV NSD2 p.E1099K mutant (9B) (AID 1645876); note: potency is the fitted concentration of half-maximal effect; nearly all actives have a fitted effect of over 70% in size
[3] = Primary qHTS for inhibitors of nuclear receptor binding SET domain protein 2 (NSD2) in an RCH-ACV wild type WT cells (2C) (AID 1645877); note: potency is the fitted concentration of half-maximal effect; nearly all actives have a fitted effect of over 70% in size
[4] = target: Catechol O-methyltransferase (Homo sapiens) (UniProt P21964); assay: Confirmatory Screen for Target Class Profiling of Small Molecule Inhibitors of Methyltransferases (AID 1745852; calls by dose curve; note: potency is the fitted concentration of half-maximal effect); conditions: MTase-Glo luminescence, SAH detection, recombinant enzyme; measured here: COMT max response; stronger effect = lower value
Chain of Catechol O-methyltransferase (Homo sapiens) (P21964 whole entry, looked up): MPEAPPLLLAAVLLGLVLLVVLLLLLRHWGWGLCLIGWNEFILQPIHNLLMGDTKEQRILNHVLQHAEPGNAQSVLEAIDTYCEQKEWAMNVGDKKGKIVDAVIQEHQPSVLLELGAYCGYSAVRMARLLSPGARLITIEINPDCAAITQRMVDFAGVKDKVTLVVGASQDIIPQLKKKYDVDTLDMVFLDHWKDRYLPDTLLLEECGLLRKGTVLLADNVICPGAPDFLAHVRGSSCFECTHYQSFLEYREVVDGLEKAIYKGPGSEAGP

[5] = target: Guanidinoacetate N-methyltransferase (Homo sapiens) (UniProt Q14353); assay: as above; conditions: MTase-Glo luminescence, SAH detection, recombinant enzyme; activity change, negative = inhibition: at 57.3 µM (top of the series)
[6] = target: Nicotinamide N-methyltransferase (Homo sapiens) (UniProt P40261); assay: as above; conditions: MTase-Glo luminescence, SAH detection, recombinant enzyme; measured here: NNMT max response; stronger effect = lower value
Chain of Nicotinamide N-methyltransferase (Homo sapiens) (P40261 whole entry, looked up): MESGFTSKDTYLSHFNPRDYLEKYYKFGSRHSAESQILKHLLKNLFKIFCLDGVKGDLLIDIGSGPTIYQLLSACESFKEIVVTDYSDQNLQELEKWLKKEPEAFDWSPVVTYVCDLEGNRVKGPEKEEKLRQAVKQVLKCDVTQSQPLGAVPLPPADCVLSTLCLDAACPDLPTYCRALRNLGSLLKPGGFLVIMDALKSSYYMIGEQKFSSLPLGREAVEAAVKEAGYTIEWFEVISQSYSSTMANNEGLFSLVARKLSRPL

[7] = target: Phenylethanolamine N-methyltransferase (Homo sapiens) (UniProt P11086); assay: as above; conditions: MTase-Glo luminescence, SAH detection, recombinant enzyme; measured here: PNMT max response; stronger effect = lower value
[8] = target: Glutathione peroxidase 1 (Homo sapiens) (UniProt P07203); assay: Primary qHTS Assay for Inhibitors of Recombinant Selenoprotein Glutathione Peroxidase 1 (GPX1) (AID 1845191); note: nearly all actives have a fitted effect of over 65% in size
Chain of Glutathione peroxidase 1 (Homo sapiens) (P07203 whole entry, looked up): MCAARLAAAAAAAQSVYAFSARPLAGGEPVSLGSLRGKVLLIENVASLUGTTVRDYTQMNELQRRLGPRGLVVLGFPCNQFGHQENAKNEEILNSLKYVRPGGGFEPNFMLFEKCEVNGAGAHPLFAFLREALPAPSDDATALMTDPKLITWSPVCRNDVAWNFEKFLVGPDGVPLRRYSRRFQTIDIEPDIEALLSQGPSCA
How it was run: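 GPX1 10 nM, GR 100 nM, GSH 1 mM, NADPH 0.5 mM, CHP 0.5 mM (final). 30-min cpd preincubation, RT. Ex340/Em450 read t=0, t=15 min.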

[9] = target: Lysosomal acid glucosylceramidase (Homo sapiens) (UniProt P04062); assay: Glucocerebrosidase-p2 (AID 348; in the data active = potency below about 10 µM; note: potency is the fitted concentration of half-maximal effect); conditions: purified GBA, blue fluorogenic substrate, 40 min
How it was run: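 Normal human glucocerebrosidase (0.2 nM) with blue fluorogenic substrate (80 uM final) in citrate/phosphate pH 5.9 with 10mM sodium taurocholate, 0.01% tween-20; 40 min RT, NaOH/glycine stop; fluorescence Ex 365/Em 440; AC50 from a titration from 0.6 nM upwards.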

[10] = target: Cytochrome P450 1A2 (Homo sapiens) (UniProt P05177); assay: p450-cyp1a2 (AID 410; calls by dose curve; note: potency is the fitted concentration of half-maximal effect)
Chain of Cytochrome P450 1A2 (Homo sapiens) (P05177 whole entry, looked up): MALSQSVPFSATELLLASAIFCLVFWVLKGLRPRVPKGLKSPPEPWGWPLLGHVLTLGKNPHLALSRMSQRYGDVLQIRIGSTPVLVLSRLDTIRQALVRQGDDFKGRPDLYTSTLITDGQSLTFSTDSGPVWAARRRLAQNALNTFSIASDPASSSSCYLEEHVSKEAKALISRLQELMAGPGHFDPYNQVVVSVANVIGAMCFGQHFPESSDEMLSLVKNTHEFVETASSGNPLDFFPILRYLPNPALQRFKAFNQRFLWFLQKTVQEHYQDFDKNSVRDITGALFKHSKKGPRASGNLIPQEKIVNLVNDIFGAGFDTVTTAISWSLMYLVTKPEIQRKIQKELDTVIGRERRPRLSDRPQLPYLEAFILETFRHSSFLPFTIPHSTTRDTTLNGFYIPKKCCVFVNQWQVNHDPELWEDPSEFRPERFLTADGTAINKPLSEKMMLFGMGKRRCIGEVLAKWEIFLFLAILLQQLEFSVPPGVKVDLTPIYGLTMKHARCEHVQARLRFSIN
How it was run: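 20nM CYP1A2, 100uM Luciferin-ME (=Km), 100mM KPO4; cpd 10 min RT; +NADPH regen, 60 min RT; stop/detect 20 min; luminescence. Normalized to furafylline 57 uM = full inhibition.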

[11] = Stat Signaling Pathway (AID 446; active = well fitted curve in either direction with a large enough effect, not every such curve was filed as active;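 note: ME-180 cervical cancer cells given 40 pM IL-6 alongside compound; SIE-controlled beta-lactamase reporter measured as 460/530 nm FRET emission ratio; % is set by controls: 0 for no effect and ±100 for the full control effect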); conditions: ME-180 (cervical carcinoma) SIE beta-lactamase reporter, IL-6 stimulated, 5 h; at 7.69 µM (top of the series) unless noted
How it was run: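 Normalization used AC90 stimulation (300 pM IL-6) and AC90 inhibition (125 nM pan-JAK inhibitor at 40 pM IL-6). The underlying signal is SIE-driven beta-lactamase in ME-180 cells after 5 h IL-6 exposure with compound.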

[12] = target: Glucocorticoid receptor (Homo sapiens) (UniProt P04150); assay: GR-GFP Redistribution (AID 450;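 active = compounds whose dose series gives a full or clear partial fitted curve of increased nuclear translocation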; note: potency is the fitted concentration of half-maximal effect); conditions: U2OS GR-GFP nuclear translocation, laser cytometry, 2 h
Chain of Glucocorticoid receptor (Homo sapiens) (P04150 whole entry, looked up, the tested form may be a part): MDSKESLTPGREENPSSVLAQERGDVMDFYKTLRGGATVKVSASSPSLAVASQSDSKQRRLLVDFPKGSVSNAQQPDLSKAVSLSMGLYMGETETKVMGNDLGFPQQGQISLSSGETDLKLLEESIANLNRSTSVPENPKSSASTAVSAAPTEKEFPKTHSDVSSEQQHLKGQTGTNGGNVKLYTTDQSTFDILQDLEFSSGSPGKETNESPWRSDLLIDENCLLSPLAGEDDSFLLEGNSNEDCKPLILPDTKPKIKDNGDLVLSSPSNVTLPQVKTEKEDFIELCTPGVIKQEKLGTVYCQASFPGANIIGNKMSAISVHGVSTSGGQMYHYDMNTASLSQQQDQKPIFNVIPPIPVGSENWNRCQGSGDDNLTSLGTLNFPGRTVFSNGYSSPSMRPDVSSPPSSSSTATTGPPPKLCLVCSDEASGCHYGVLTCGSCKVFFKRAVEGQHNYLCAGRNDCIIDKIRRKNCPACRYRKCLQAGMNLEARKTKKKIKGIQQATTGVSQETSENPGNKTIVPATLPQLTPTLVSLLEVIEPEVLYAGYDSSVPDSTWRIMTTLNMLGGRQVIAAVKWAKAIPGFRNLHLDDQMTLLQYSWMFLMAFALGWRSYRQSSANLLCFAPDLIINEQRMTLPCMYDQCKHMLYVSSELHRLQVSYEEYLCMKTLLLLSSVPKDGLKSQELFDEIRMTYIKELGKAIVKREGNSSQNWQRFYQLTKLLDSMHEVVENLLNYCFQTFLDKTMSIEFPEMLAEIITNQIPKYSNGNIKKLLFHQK

[13] = target: Glucocorticoid receptor (Homo sapiens) (UniProt P04150); assay: GR-EFC Redistribution (AID 451; calls by dose curve; note: potency is the fitted concentration of half-maximal effect); conditions: CHO-K1 GR-EFC translocation, beta-gal luminescence, 2 h
How it was run: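 CHO-K1 cells stably expressing nuclear-localized β-gal enzyme acceptor and GR fused C-terminally to the enzyme donor fragment; ligand-driven nuclear translocation restores β-gal by complementation. Compounds titrated up to 46 uM final, 2 h at 37 °C; luminescence read.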

[14] = target: Mitogen-activated protein kinase 10 (Mus musculus) (UniProt Q61831); assay: JNK3 AlphaScreen Assay (AID 530; active = well fitted curve in either direction with a large enough effect, not every such curve was filed as active;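 note: kinase came from lysate of stimulated human HepG2 cells; signal reports phosphorylation of biotinylated GST-cJun 1-79 at Ser73 with 10 µM ATP; % is set by controls: 0 for no effect and ±100 for the full control effect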)
How it was run: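 Biotinylated GST-cJun(1-79) served as substrate for JNK3 in HepG2 lysates stimulated with IL-1beta and TNF-alpha. ATP was 10 uM final, pH 7.6. Ser73 phosphorylation was quantified by AlphaScreen (680 nm excitation).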

[15] = target: Cytochrome P450 2C9 (Homo sapiens) (UniProt P11712); assay: qHTS Assay for Inhibitors and Substrates of Cytochrome P450 2C9 (AID 883); note: potency is the fitted concentration of half-maximal effect; nearly all actives have a fitted effect of over 60% in size
How it was run: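 Human CYP2C9 (10nM) hydroxylated Luciferin-H (100uM, at its KM) to luciferin in 25mM KPO4. Compound was preincubated 10 min at 37C, then NADPH regeneration started a 60 min reaction at 37C. Luminescence was read after detection reagent, normalized to 57uM sulphaphenazole.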

[16] = target: Cytochrome P450 3A4 (Homo sapiens) (UniProt P08684); assay: qHTS Assay for Inhibitors and Substrates of Cytochrome P450 3A4 (AID 884); note: potency is the fitted concentration of half-maximal effect; nearly all actives have a fitted effect of over 50% in size
Chain of Cytochrome P450 3A4 (Homo sapiens) (P08684 whole entry, looked up): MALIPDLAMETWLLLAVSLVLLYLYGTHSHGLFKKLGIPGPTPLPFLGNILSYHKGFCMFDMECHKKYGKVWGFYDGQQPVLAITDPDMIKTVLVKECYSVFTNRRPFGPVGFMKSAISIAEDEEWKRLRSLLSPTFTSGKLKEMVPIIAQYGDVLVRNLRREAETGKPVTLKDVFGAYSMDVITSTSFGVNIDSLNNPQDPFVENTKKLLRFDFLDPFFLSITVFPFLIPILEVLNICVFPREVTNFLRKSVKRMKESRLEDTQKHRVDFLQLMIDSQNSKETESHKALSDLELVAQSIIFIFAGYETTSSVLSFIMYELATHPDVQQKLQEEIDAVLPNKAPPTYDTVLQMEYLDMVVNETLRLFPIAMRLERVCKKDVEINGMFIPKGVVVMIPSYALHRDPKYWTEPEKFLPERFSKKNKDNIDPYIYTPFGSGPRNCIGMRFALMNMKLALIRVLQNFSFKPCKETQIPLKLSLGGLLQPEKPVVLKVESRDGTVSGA
How it was run: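 Luminescent readout of luciferin produced by CYP3A4 (20 nM) dealkylation of Luciferin-PPXE, 25 uM (its KM). NADPH-driven reaction ran 60 min at RT after 10 min compound preincubation; data scaled to 57 uM ketoconazole as 100% inhibition.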

[17] = target: Cytochrome P450 3A4 (Homo sapiens) (UniProt P08684); assay: qHTS Assay for Activators of Cytochrome P450 3A4 (AID 885); note: nearly all actives have a fitted effect of over 65% in size
How it was run: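 Human CYP3A4 dealkylates Luciferin-PPXE to luciferin, which luciferase detection converts to light. Substrate was at its KM (25uM), buffer 200mM KPO4, reaction 60 min at RT.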

[18] = target: Cytochrome P450 2D6 (Homo sapiens) (UniProt P10635); assay: qHTS Assay for Inhibitors and Substrates of Cytochrome P450 2D6 (AID 891); note: potency is the fitted concentration of half-maximal effect; nearly all actives have a fitted effect of over 60% in size
How it was run: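 Luminescent read-out of luciferin formed by 5 nM human CYP2D6 demethylating 30 uM Luciferin-ME EGE (Km level) over 60 min at room temperature after NADPH regeneration addition. Data normalized to full inhibition by 1.43 uM quinidine.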

[19] = Confirmation and Secondary Assay for Modulators of Hemoglobin Beta Chain Splicing at IVS2 654 locus (AID 910);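 note: per-well total GFP intensity by laser scanning cytometry after 2-day treatment; % of control where 0% means no effect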
How it was run: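 HeLa cells stably carrying EGFP interrupted by mutant beta-globin IVS2-654 intron (CMV-driven) were treated with compound for 2 days at 37C; corrected splicing was scored as total peak GFP intensity per well (488 nm excitation, 500-520 nm emission).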

[20] = Confirmation and Secondary Assay for Modulators of Hemoglobin Beta Chain Splicing at IVS2 705 locus (AID 930);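 note: HeLa cells stably expressing the EGFP-705 splicing reporter; GFP fluorescence per well restored by corrected splicing of the IVS2-705 intron in EGFP; % of control where 0% means no effect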
How it was run: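 Fluorescence gain (488 nm laser, 500-520 nm PMT) reflects restored correct splicing of a mutant IVS2-705 intron inside EGFP in stably transfected HeLa cells after 2-day compound treatment.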

[21] = qHTS Assay for Lipid Storage Modulators (AID 1519; calls by dose curve); conditions: Drosophila S3 cells, BODIPY lipid droplet/cell ratio, laser cytometry, cells loaded with oleic acid; for activity change, negative = inhibition: at 57.5 µM (top of the series)
How it was run: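 Cells seeded at 5,000 per well were treated with compounds over a concentration series and loaded with oleic acid (400 uM, as added). Lipid droplet fluorescence (488 nm excitation, 500-530 nm channel) was read by laser-scanning cytometry and normalized to 20 uM Triacsin C.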

[22] = Primary qHTS for small molecule stabilizers of the endoplasmic reticulum resident proteome: Secreted ER Calcium Modulated Protein (SERCaMP) assay (AID 1508630); note: % is set by controls: 0 for no effect and ±100 for the full control effect
How it was run: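 The SH-SY5Y reporter protocol was run at 3 concentrations up to 38.3 uM (primary) or 11 concentrations (follow-up): 16 h compound, 100 nM thapsigargin for 4 h, then extracellular luciferase luminescence.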

[23] = target: Rap guanine nucleotide exchange factor 3 (Homo sapiens) (UniProt O95398); assay: Confirmatory qHTS for agonist of cAMP-regulated guanine nucleotide exchange factor 3 (EPAC1) (AID 1645881);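 note: EPAC1 catalysed release of BODIPY-GDP from Rap1B seen as fluorescence loss; 100% = effect of cAMP agonist control; nearly all actives have a fitted effect of over 75% in size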
[24] = target: Rap guanine nucleotide exchange factor 4 (Homo sapiens) (UniProt Q8WZA2); assay: Confirmatory qHTS for agonist of cAMP-regulated guanine nucleotide exchange factor 4 (EPAC2) (AID 1645884);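 note: nucleotide exchange releases bodipy-GDP from Rap1 and this lowers its fluorescence; % is set by controls: 0 for no effect and ±100 for the full control effect; nearly all actives have a fitted effect of over 65% in size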
Chain of Rap guanine nucleotide exchange factor 4 (Homo sapiens) (Q8WZA2 whole entry, looked up): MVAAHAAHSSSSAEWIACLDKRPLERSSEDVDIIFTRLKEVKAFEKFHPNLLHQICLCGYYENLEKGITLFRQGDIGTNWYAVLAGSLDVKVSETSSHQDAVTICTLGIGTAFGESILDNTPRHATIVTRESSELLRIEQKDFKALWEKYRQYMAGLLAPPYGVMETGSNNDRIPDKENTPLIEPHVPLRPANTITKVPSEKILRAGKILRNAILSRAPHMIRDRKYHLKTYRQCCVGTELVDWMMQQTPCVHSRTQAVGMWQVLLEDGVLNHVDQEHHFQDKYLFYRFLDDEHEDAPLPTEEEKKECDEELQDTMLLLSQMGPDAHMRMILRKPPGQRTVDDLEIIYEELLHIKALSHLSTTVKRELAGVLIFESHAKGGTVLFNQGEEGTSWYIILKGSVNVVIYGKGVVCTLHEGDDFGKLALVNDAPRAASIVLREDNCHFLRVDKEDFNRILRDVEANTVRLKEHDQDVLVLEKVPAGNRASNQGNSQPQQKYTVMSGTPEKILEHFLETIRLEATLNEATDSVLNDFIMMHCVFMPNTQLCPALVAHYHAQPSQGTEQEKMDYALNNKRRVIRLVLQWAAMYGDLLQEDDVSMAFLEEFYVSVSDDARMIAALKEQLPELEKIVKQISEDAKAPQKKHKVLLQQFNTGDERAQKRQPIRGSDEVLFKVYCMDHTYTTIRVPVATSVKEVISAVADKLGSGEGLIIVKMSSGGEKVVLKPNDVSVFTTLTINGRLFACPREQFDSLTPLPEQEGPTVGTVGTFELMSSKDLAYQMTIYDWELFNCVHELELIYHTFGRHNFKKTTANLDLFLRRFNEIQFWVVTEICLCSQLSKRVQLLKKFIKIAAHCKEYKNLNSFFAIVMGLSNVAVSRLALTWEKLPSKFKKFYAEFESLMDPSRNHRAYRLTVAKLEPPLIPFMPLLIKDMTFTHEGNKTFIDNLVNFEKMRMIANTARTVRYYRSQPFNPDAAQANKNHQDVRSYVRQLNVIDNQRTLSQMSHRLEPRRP

[25] = target: Rap guanine nucleotide exchange factor 4 (Homo sapiens) (UniProt Q8WZA2); assay: Confirmatory qHTS for antagonist of cAMP-regulated guanine nucleotide exchange factor 4 (EPAC2) (AID 1645885); note: potency is the fitted concentration of half-maximal effect; nearly all actives have a fitted effect of over 25% in size
[26] = target: N-terminal Xaa-Pro-Lys N-methyltransferase 1 (Homo sapiens) (UniProt Q9BV86); assay: Confirmatory qHTS for Inhibitors of N-terminal methyltransferase 1 (NTMT1): MTaseGlo Assay (AID 1645874); note: nearly all actives have a fitted effect of over 65% in size; note: potency is the fitted concentration of half-maximal effect;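 for activity change, negative = inhibition: luminescence from SAH made as NTMT1 methylates SPKRIA peptide using SAM; 0% = DMSO control and -100% = no-enzyme control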
Chain of N-terminal Xaa-Pro-Lys N-methyltransferase 1 (Homo sapiens) (Q9BV86 whole entry, looked up): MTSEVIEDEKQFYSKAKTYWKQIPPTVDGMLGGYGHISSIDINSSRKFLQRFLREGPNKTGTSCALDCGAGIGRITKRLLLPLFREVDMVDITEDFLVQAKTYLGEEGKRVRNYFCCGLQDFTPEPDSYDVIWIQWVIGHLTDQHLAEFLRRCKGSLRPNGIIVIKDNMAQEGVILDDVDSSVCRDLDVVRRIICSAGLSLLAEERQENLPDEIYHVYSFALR
How it was run: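 Inhibition was derived from luminescence after SAH-to-ATP conversion, scaled between no-enzyme and DMSO wells, then fitted by 4-parameter Hill. Conditions: 125 nM NTMT1, 100 uM SAM, 1 uM SPKRIA, 30 min RT.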

[27] = NFAT Signaling Pathway (AID 444; active = well fitted curve in either direction with a large enough effect, not every such curve was filed as active); conditions: Jurkat NFAT-bla M1, carbachol, beta-lactamase ratio, 5 h; at 7.69 µM (top of the series) unless noted
How it was run: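 Jurkat cells carrying an NFAT-driven β-lactamase reporter and co-transfected muscarinic M1 receptor were treated with compound plus carbachol (1 uM final, an EC50 level) for 5 h at 37 °C. CCF4 loading followed for 1 h at RT; 460/530 nm ratio gave %activity.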

[28] = target: 3',5'-cyclic-AMP phosphodiesterase 4B (Homo sapiens) (UniProt Q07343); assay: qHTS Assay for Inhibitors of PDE-IV (AID 607; active = well fitted activation curve with a large enough effect in the main read-out, with a control signal flat, not every such curve was filed as active; note: % of control where 0% means no effect)
How it was run: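 HEK293 ACTOne cells with CNG channel (1000/well), endogenous PDE4; membrane potential dye, compounds up to 22.9 uM final. Fluorescence Ex 535/Em 590; RO 20-1724 (100 uM final) as reference.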

[29] = target: Cytochrome P450 2C19 (Homo sapiens) (UniProt P33261); assay: qHTS Assay for Inhibitors and Substrates of Cytochrome P450 2C19 (AID 899); note: potency is the fitted concentration of half-maximal effect; nearly all actives have a fitted effect of over 60% in size
Chain of Cytochrome P450 2C19 (Homo sapiens) (P33261 whole entry, looked up): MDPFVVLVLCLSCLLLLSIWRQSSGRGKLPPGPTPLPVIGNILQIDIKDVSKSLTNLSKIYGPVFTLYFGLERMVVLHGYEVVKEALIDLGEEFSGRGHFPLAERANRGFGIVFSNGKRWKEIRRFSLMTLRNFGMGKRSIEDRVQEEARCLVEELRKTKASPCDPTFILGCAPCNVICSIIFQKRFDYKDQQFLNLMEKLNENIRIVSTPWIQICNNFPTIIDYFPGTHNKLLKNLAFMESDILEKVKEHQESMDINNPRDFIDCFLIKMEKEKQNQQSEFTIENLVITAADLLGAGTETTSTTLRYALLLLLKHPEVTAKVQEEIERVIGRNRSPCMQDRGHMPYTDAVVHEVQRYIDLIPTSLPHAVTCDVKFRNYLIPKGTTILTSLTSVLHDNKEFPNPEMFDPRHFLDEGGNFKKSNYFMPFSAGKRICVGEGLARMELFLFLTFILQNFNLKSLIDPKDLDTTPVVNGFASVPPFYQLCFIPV
How it was run: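 Human CYP2C19 (5nM) with Luciferin-H EGE at 10uM (its KM) in 50mM KPO4 was preincubated with compound for 10 min at 37C. NADPH regeneration started a 60 min 37C reaction. Luciferin was read by luminescence, normalized to 57uM ketoconazole.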

[30] = target: Dual specificity protein kinase CLK4 (Homo sapiens) (UniProt Q9HAZ1); assay: qHTS Assay for Inhibitors of CDC-like Kinase 4 (Kinase-Glo Assay) (AID 1770)
Chain of Dual specificity protein kinase CLK4 (Homo sapiens) (Q9HAZ1 whole entry, looked up): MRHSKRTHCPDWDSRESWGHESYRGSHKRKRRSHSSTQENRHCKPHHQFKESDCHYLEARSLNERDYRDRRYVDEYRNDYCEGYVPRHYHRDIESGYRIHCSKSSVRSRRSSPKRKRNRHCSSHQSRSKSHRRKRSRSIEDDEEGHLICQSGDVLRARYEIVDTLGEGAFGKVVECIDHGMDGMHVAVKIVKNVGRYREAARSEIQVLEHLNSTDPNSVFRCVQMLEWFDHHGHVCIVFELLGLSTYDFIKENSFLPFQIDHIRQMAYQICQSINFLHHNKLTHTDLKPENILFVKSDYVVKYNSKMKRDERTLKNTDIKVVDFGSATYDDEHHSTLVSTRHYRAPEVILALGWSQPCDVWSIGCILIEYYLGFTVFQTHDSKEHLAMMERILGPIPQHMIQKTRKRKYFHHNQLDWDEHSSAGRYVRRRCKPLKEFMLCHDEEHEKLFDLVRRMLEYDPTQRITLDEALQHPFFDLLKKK
How it was run: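 Clk4 25 nM, RS peptide 100 uM, ATP 1 uM, pH 7.5 Tris, 10 mM MgCl2, 2.5 mM DTT; 4.5 h RT; ATP depletion read by Kinase-Glo luminescence.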

[31] = target: Dual specificity protein kinase CLK4 (Homo sapiens) (UniProt Q9HAZ1); assay: qHTS Assay for Inhibitors of CDC-like Kinase 4 (ADP-Glo Assay) (AID 1771); note: potency is the fitted concentration of half-maximal effect; nearly all actives have a fitted effect of over 70% in size
How it was run: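 25 nM Clk4, 100 uM RS peptide, 1 uM ATP (final); 2 mM MgCl2, 0.5 mM EGTA, 2.5 mM DTT, 0.01% Triton X-100; 1 hr RT. ADP-Glo readout: ATP depletion 45 min, conversion/luciferase 30 min, luminescence.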

[32] = target: Dual specificity protein kinase CLK4 (Homo sapiens) (UniProt Q9HAZ1); assay: qHTS Assay for Inhibitors of CDC-like Kinase 4 (ADP-FP Assay) (AID 1795); note: potency is the fitted concentration of half-maximal effect; nearly all actives have a fitted effect of over 60% in size
How it was run: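 Kinase activity was followed as ADP output, converted from fluorescence polarization with a calibration curve. Reactions ran one hour at low ATP (1 uM) with RS peptide substrate.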

[33] = target: Ubiquitin carboxyl-terminal hydrolase 1 (Homo sapiens) (UniProt O94782); assay: Inhibitors of USP1/UAF1: Pilot qHTS (AID 504865);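 note: rhodamine fluorescence freed from ubiquitin-rhodamine substrate followed over time; top concentration of the series differs between compounds; % is set by controls: 0 for no effect and ±100 for the full control effect; nearly all actives have a fitted effect of over 35% in size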
How it was run: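 Enzyme-free wells gave the negative control, while test wells held 1nM USP1/UAF1 preincubated with compound for 15 min at room temperature. Ub-Rho at 150nM final started the reaction, and fluorescence at 480/540 nm was recorded kinetically.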

[34] = measured here: cell count channel max response
[35] = measured here: lipid channel max response

CN(Cc1cccs1)c1ncnc2ccc(-c3ccc4c(c3)OCO4)cc12
-70.6%: activity [6]
-85.9%: activity [4]
inactive: Potency [1] | Potency [8]
-84.2%: activity [7]
active: Potency [2] 20.6 µM | Potency [3] 20.6 µM | Potency [5] 12.1 µM

Cc1cccc(CNc2ncnc3ccc(-c4ccc5c(c4)OCO5)cc23)c1
active: Potency [10] 0.501 µM | Potency [15] 0.316 µM | Potency [16] 2 µM | Potency [18] 0.501 µM
inactive: Potency [9] > 11.4 µM | activity, negative = inhibition [11] -13.6% | Potency [12] > 46 µM | Potency [13] > 46 µM | outcome [14] | Potency [17] | outcome [19] | outcome [20] | activity change, negative = inhibition [21] 5.85% | Potency [1] | Potency [22]
-0.18%: max response [21, 35]
-5.17%: max response [21, 34]

CC(=O)NC(c1cccs1)c1cc(Cl)c2ccccc2c1O (centres undefined)
inactive: Potency [1] | outcome [23] | outcome [24]
active: Potency [25] 12 µM

Cc1cc(C)nc(NC(=S)N2CCN(c3ncccc3C#N)CC2)c1
inactive: Potency [1]
active: Potency [26] 22.4 µM

COc1cccc(-c2ccc3ncnc(NCc4cccs4)c3c2)c1
-18.2%: max response [21, 34]
active: Potency [10] 0.501 µM | Potency [16] 7.94 µM
inactive: activity change, negative = inhibition [27] 23.9% | activity, negative = inhibition [11] -19.5% | Potency [12] > 46 µM | Potency [13] > 46 µM | outcome [14] | Potency [17] | outcome [19] | outcome [20] | activity change, negative = inhibition [21] -9.22% | Potency [1] | Potency [22]
-23.5%: max response [21, 35]

Cc1cc2c(s1)c1cnn(Cc3cccc(C)c3F)c(=O)c1n2C
inactive: Potency [1] | Potency [26]

c1cncc(CNc2ncnc3ccc(-c4ccoc4)cc23)c1
active: Potency [10] 0.316 µM | Potency [16] 1.58 µM | Potency [29] 0.0251 µM | Potency [30] 2.82 µM | Potency [31] 1.58 µM | Potency [32] 0.794 µM
inactive: activity change, negative = inhibition [27] 2.59% | activity, negative = inhibition [11] -13.4% | Potency [12] > 46 µM | Potency [13] > 46 µM | outcome [14] | Potency [28] | Potency [17] | Potency [33] | Potency [1] | Potency [22]
